Test results as given in PubChem BioAssay AID1159580 (chemical genetic matrix, 2015).
Screen size: about 5,500 compounds; about 2,000 (36%) were called active. About 18% were inconclusive and are not listed. Rule as the data show it: active = normalized growth mostly below about 0.91 (no sharp cut-off); inconclusive = no clear call, values can overlap the other calls; inactive = mostly above about 0.92. This is one part of the list.

Test: chemical genetic growth profiling, strain panel (AID 1159580);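 also: tested at 20 µM; growth read once vehicle control cultures reached saturation at 30 °C; 1 = growth at the plate median or of vehicle wells; lower values mean less growth of the strain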
Conditions: growth OD
[1] = S. cerevisiae deletion strains, locus YDL101C, strain DUN1, active compounds read low
[2] = S. cerevisiae deletion strains, locus YHR030C, strain SLT2, active compounds read low
[3] = S. cerevisiae deletion strains, locus YAL013W, strain DEP1, active compounds read low
[4] = S. cerevisiae deletion strains, locus YBR229C, strain ROT2, active compounds read low
[5] = S. cerevisiae deletion strains, locus YDL134C, strain PPH21, active compounds read low
[6] = S. cerevisiae deletion strains, locus YDR150W, strain NUM1, active compounds read low
[7] = S. cerevisiae deletion strains, locus YEL061C, strain CIN8, active compounds read low
[8] = S. cerevisiae deletion strains, locus YGR078C, strain PAC10, active compounds read low
[9] = S. cerevisiae deletion strains, locus YGR229C, strain SMI1, active compounds read low
[10] = S. cerevisiae deletion strains, locus YHR087W, strain rtc3, active compounds read low
[11] = S. cerevisiae deletion strains, locus YJL187C, strain SWE1, active compounds read low
[12] = S. cerevisiae deletion strains, locus YJR043C, strain POL32, active compounds read low
[13] = S. cerevisiae deletion strains, locus YJR075W, strain HOC1, active compounds read low
[14] = S. cerevisiae deletion strains, locus YKL190W, strain CNB1, active compounds read low
[15] = S. cerevisiae deletion strains, locus YLR039C, strain RIC1, active compounds read low
[16] = S. cerevisiae deletion strains, locus YLR058C, strain SHM2 (second series), active compounds read low
[17] = S. cerevisiae deletion strains, locus YLR085C, strain ARP6, active compounds read low
[18] = S. cerevisiae deletion strains, locus YLR262C, strain YPT6, active compounds read low
[19] = S. cerevisiae deletion strains, locus YML094W, strain GIM5, active compounds read low
[20] = S. cerevisiae deletion strains, locus YMR219W, strain ESC1, active compounds read low
[21] = S. cerevisiae deletion strains, locus YMR263W, strain SAP30, active compounds read low
[22] = S. cerevisiae deletion strains, locus YNL153C, strain GIM3, active compounds read low
[23] = S. cerevisiae deletion strains, locus YNL298W, strain CLA4 (second series), active compounds read low
[24] = S. cerevisiae deletion strains, locus YNL322C, strain KRE1, active compounds read low
[25] = S. cerevisiae deletion strains, locus YNR030W, strain Alg12, active compounds read low
[26] = S. cerevisiae deletion strains, locus YOL006C, strain TOP1, active compounds read low
[27] = S. cerevisiae deletion strains, locus YPL055C, strain LGE1, active compounds read low
[28] = S. cerevisiae deletion strains, locus YPL241C, strain CIN2, active compounds read low
[29] = S. cerevisiae deletion strains, locus YPR135W, strain CTF4, active compounds read low
[30] = S. cerevisiae strains, strain wild type, active compounds read low

Measured: normalized growth

COc1cccc(NC(=S)NC2CC(C)CC(C)(C)C2)c1 (configuration not stated)
inactive: S. cerevisiae deletion strains, locus YAR019C, strain CDC15, active compounds read low 0.986 | S. cerevisiae deletion strains, locus YBL105C, strain PKC1, active compounds read low 0.986 | S. cerevisiae deletion strains, locus YBR135W, strain CKS1, active compounds read low 0.973 | S. cerevisiae deletion strains, locus YBR136W, strain MEC1, active compounds read low 0.985 | S. cerevisiae deletion strains, locus YBR160W, strain CDC28, active compounds read low 0.978 | S. cerevisiae deletion strains, locus YDL017W, strain CDC7, active compounds read low 0.984 | S. cerevisiae deletion strains, locus YDL028C, strain MPS1, active compounds read low 0.99 | [1] 0.975 | S. cerevisiae deletion strains, locus YDL108W, strain KIN28, active compounds read low 0.989 | S. cerevisiae deletion strains, locus YDL132W, strain cdc53, active compounds read low 0.984 | S. cerevisiae deletion strains, locus YDL214C, strain PRR2, active compounds read low 0.986 | S. cerevisiae deletion strains, locus YDR052C, strain DBF4, active compounds read low 0.99 | S. cerevisiae deletion strains, locus YDR054C, strain cdc34, active compounds read low 0.967 | S. cerevisiae deletion strains, locus YDR226W, strain ADK1, active compounds read low 0.972 | S. cerevisiae deletion strains, locus YDR477W, strain SNF1, active compounds read low 0.98 | S. cerevisiae deletion strains, locus YER123W, strain YCK3, active compounds read low 0.962 | S. cerevisiae deletion strains, locus YER133W, strain GLC7, active compounds read low 0.962 | S. cerevisiae deletion strains, locus YFL009W, strain cdc4, active compounds read low 0.98 | S. cerevisiae deletion strains, locus YFL029C, strain CAK1, active compounds read low 0.99 | S. cerevisiae deletion strains, locus YFR003C, strain YPI1, active compounds read low 0.984 | S. cerevisiae deletion strains, locus YFR019W, strain FAB1, active compounds read low 1.02 | S. cerevisiae deletion strains, locus YFR028C, strain CDC14, active compounds read low 0.966 | S. cerevisiae deletion strains, locus YGR040W, strain KSS1, active compounds read low 0.979 | S. cerevisiae deletion strains, locus YGR052W, strain FMP48, active compounds read low 1.02 | S. cerevisiae deletion strains, locus YGR092W, strain DBF2, active compounds read low 0.895 | [2] 0.927 | S. cerevisiae deletion strains, locus YHR079C, strain IRE1, active compounds read low 0.922 | S. cerevisiae deletion strains, locus YHR082C, strain KSP1, active compounds read low 1.08 | S. cerevisiae deletion strains, locus YHR205W, strain SCH9, active compounds read low 0.995 | S. cerevisiae deletion strains, locus YIL147C, strain SLN1, active compounds read low 0.981 | S. cerevisiae deletion strains, locus YJL095W, strain BCK1, active compounds read low 0.929 | S. cerevisiae deletion strains, locus YJL128C, strain PBS2, active compounds read low 0.954 | S. cerevisiae deletion strains, locus YJL157C, strain FAR1, active compounds read low 0.976 | S. cerevisiae deletion strains, locus YJR016C, strain ILV3, active compounds read low 0.986 | S. cerevisiae deletion strains, locus YJR066W, strain TOR1 (second series), active compounds read low 0.979 | S. cerevisiae deletion strains, locus YJR066W, strain TOR1, active compounds read low 1.07 | S. cerevisiae deletion strains, locus YKL048C, strain ELM1, active compounds read low 0.989 | S. cerevisiae deletion strains, locus YKL067W, strain YNK1, active compounds read low 0.983 | S. cerevisiae deletion strains, locus YKL101W, strain HSL1, active compounds read low 0.996 | S. cerevisiae deletion strains, locus YKL193C, strain SDS22, active compounds read low 0.981 | S. cerevisiae deletion strains, locus YKL203C, strain TOR2, active compounds read low 1.03 | S. cerevisiae deletion strains, locus YLR113W, strain HOG1, active compounds read low 0.957 | S. cerevisiae deletion strains, locus YLR133W, strain CKI1, active compounds read low 0.979 | S. cerevisiae deletion strains, locus YLR403W, strain SFP1, active compounds read low 0.938 | S. cerevisiae deletion strains, locus YML070W, strain DAK1, active compounds read low 0.978 | S. cerevisiae deletion strains, locus YMR001C, strain CDC5, active compounds read low 0.984 | S. cerevisiae deletion strains, locus YMR205C, strain PFK2 (second series), active compounds read low 1 | S. cerevisiae deletion strains, locus YMR277W, strain FCP1, active compounds read low 0.988 | S. cerevisiae deletion strains, locus YNL006W, strain LST8, active compounds read low 0.984 | S. cerevisiae deletion strains, locus YNL020C, strain ARK1, active compounds read low 0.974 | S. cerevisiae deletion strains, locus YNL161W, strain CBK1, active compounds read low 0.971 | S. cerevisiae deletion strains, locus YNL183C, strain NPR1, active compounds read low 1.07 | S. cerevisiae deletion strains, locus YNL207W, strain RIO2, active compounds read low 0.967 | S. cerevisiae deletion strains, locus YNL222W, strain SSU72, active compounds read low 1 | S. cerevisiae deletion strains, locus YNL307C, strain MCK1 (second series), active compounds read low 0.977 | S. cerevisiae deletion strains, locus YOL078W, strain AVO1, active compounds read low 0.985 | S. cerevisiae deletion strains, locus YOL136C, strain PFK27, active compounds read low 0.964 | S. cerevisiae deletion strains, locus YOR061W, strain CKA2, active compounds read low 0.986 | S. cerevisiae deletion strains, locus YOR119C, strain RIO1, active compounds read low 1.04 | S. cerevisiae deletion strains, locus YOR231W, strain MKK1, active compounds read low 1.05 | S. cerevisiae deletion strains, locus YOR329C, strain SCD5, active compounds read low 0.984 | S. cerevisiae deletion strains, locus YPL031C, strain PHO85, active compounds read low 0.973 | S. cerevisiae deletion strains, locus YPL153C, strain RAD53, active compounds read low 0.964 | S. cerevisiae deletion strains, locus YPL204W, strain HRR25, active compounds read low 0.949 | S. cerevisiae deletion strains, locus YPL209C, strain IPL1, active compounds read low 0.99 | S. cerevisiae deletion strains, locus YPL256C, strain CLN2, active compounds read low 0.984 | S. cerevisiae deletion strains, locus YPR025C, strain CCL1, active compounds read low 0.988 | S. cerevisiae deletion strains, locus YPR106W, strain ISR1, active compounds read low 0.994 | S. cerevisiae deletion strains, locus YPR111W, strain DBF20, active compounds read low 0.991 | S. cerevisiae deletion strains, strain NNK1, active compounds read low 0.982 | S. cerevisiae deletion strains, strain TSCII, active compounds read low 0.976

CCOC(=O)c1nc(-c2ccccc2)sc1C(=O)OCC
inactive: [3] 1 | [4] 0.955 | [1] 0.999 | [5] 0.947 | [6] 1 | [7] 0.958 | [8] 0.973 | [9] 0.958 | [2] 0.735 | [10] 0.958 | [11] 0.947 | [12] 0.973 | [13] 0.907 | [14] 0.961 | [16] 0.968 | [17] 0.833 | [19] 0.921 | [20] 0.963 | [21] 0.977 | [22] 0.995 | [24] 0.981 | [25] 0.912 | [27] 0.979 | [28] 0.921 | [29] 0.741
active: [15] 0.716 | [18] 0.814 | [23] 0.766 | [26] 0.718

CCOC(=O)c1sc(-c2ccc(C)cc2)nc1O
active: [3] 0.182 | [4] 0.136 | [1] 0.267 | [5] 0.716 | [6] 0.195 | [7] 0.583 | [8] 0.122 | [2] 0.0748 | [10] 0.135 | [11] 0.107 | [12] 0.337 | [13] 0.174 | [14] 0.46 | [15] 0.409 | [16] 0.129 | [17] 0.228 | [18] 0.464 | [19] 0.345 | [20] 0.218 | [22] 0.301 | [23] 0.118 | [24] 0.313 | [25] 0.438 | [27] 0.659 | [28] 0.463 | [29] 0.368 | [30] 0.518

CCOC(=O)c1ccc2[nH]c(-c3ccccc3)cc(=O)c2c1
inactive: [3] 1.02 | [4] 1 | S. cerevisiae deletion strains, locus YCL061C, strain MRC1, active compounds read low 1.01 | [1] 1.01 | [5] 1.01 | [6] 1.02 | [7] 1.01 | [8] 1.01 | [2] 1.02 | [10] 1 | [11] 1.01 | [12] 1.01 | [13] 0.994 | [14] 1.01 | [15] 1.04 | [16] 1.01 | [17] 1.03 | [18] 1.03 | [19] 0.997 | [20] 1.01 | [21] 0.997 | [22] 1.01 | [23] 1.04 | [24] 1 | [25] 1.04 | [26] 1.04 | [27] 1.11 | [28] 1.03 | [29] 1.09 | [30] 1.03

CN=c1nc(-c2ccccc2)n(-c2ccccc2)s1
inactive: [3] 0.969 | S. cerevisiae deletion strains, locus YAL040C, strain CLN3, active compounds read low 0.983 | S. cerevisiae deletion strains, locus YCL061C, strain MRC1 (second series), active compounds read low 0.984 | [6] 0.973 | S. cerevisiae deletion strains, locus YDR363W, strain ESC2, active compounds read low 0.983 | S. cerevisiae deletion strains, locus YER002W, strain NOP16, active compounds read low 0.982 | [9] 0.905 | S. cerevisiae deletion strains, locus YMR307W, strain GAS1, active compounds read low 0.947 | [22] 0.905 | S. cerevisiae deletion strains, locus YNL175C, strain NOP13, active compounds read low 0.978 | S. cerevisiae deletion strains, locus YNL197C, strain WHI3, active compounds read low 0.99 | S. cerevisiae deletion strains, locus YNL224C, strain SQS1, active compounds read low 0.987 | [24] 0.978 | S. cerevisiae deletion strains, locus YOR083W, strain WHI5 (second series), active compounds read low 0.961 | [28] 0.982
